The record followed here is PubChem BioAssay (EPA / NIEHS).

Activity calls are given as the source filed them. Rule for the calls: active = hit-call score of the fitted dose curve at least 0.9, where 1 is the maximum; inactive = score below 0.9.

The experiment in a line: APR_HepG2_CellLoss_1hr: Apredica 1-hour HepG2 Assay for Cell Loss (AID 2282668).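 Note: curves fitted both ways against DMSO so gain or loss of cells counts.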 The note with it: high-content imaging. Here is the method:
APR_HepG2_1hr is a cell-based, multiplexed-readout assay that uses HepG2, a human liver cell line, with measurements taken at 1 hour after chemical dosing in a 384-well plate.APR_HepG2_CellLoss_1hr is one of 10 assay component(s) measured or calculated from the APR_HepG2_1hr assay. It is designed to make measurements of cell number, a form of viability reporter, as detected with fluorescence intensity signals by HCS Fluorescent Imaging technology.Data from the assay component APR_HepG2_CellLoss_1hr was analyzed into 1 assay endpoint. This assay endpoint, APR_HepG2_CellLoss_1hr, was analyzed with bidirectional fitting relative to DMSO as the negative control and baseline of activity. Using a type of viability reporter, measures of all nuclear dna for gain or loss-of-signal activity can be used to understand the viability at the cellular-level. Furthermore, this assay endpoint can be referred to as a secondary readout, because this assay has produced multiple assay endpoints where this one serves a viability function. To generalize the intended target to other relatable targets, this assay endpoint is annotated to the cell cycle intended target family, where the subfamily is proliferation.
Cells were treated with dimethyl sulfoxide (DMSO) as a solvent control at a final concentration of 0.5% v/v or with compounds in DMSO with a resulting final DMSO concentration of 0.5% v/v. Compound treatment was done at concentrations of 0.39, 0.78, 1.56, 3.12, 6.24, 12.5, 25, 50, 100, and 200 uM in duplicate on each plate. Cells were treated with compounds for 1, 24, or 72 hr. Carbonyl […] m-chloro-phenylhydrazone (CCCP) and taxol were used as positive controls for mitochondrial function and cytoskeletal stability, respectively; DMSO served as the negative control for this experiment. Cells were fixed by the direct addition of 50 uL formaldehyde in Hank's Balanced Salt Solution (HBSS) to a final concentration of 3.7%. After incubation in the fixation medium for 30 min at room temperature (293-298 K), cells were rinsed twice with HBSS and treated with cell permeabilization buffer (16 uL of 0.5% Triton X-100) for 10 min at room temperature (293-298 K) before labeling. For mitochondrial membrane potential and mitochondrial measurements, pre-fixed cells were incubated with 50 uL of MitoTracker Red CMXRos (Invitrogen) at a concentration of 250 nM for 30 min before fixation. In the remaining cases, post-fixed cells were labeled by incubation with a multiplexed mixture of primary antibodies in HBSS for 60 min at room temperature (293-298 K) to detect immunoreactivity of c-Jun (1:500), phospho-histone H3 (1:100), phospho-histone H2A.x (1:200), p53 (1:400), alpha-tubulin (1:200) and Hoechst 33342 (2 ug/mL). Cells were labeled for multiplexed imaging on two separate plates: a) Hoechst 33342, MitoTracker Red, phospho-histone H3, and alpha-tubulin, and b) Hoechst 33342, phospho-histone H2A.x, and c-Jun. A final rinse with HBSS (50 uL) was performed before analysis. The primary and secondary antibodies for the proteins were phospho-histone H3 (rabbit anti-phospho-histone H3 and FITC-donkey anti-rabbit IgG), phospho-histone H2A.x (mouse anti-phospho-histone H2A.x and FITC-donkey anti-mouse IgG), c-Jun (rabbit anti-phospho-c-Jun and Cy3-donkey anti-rabbit IgG), p53 (sheep anti-p53 and Cy5-donkey anti-sheep IgG), alpha-tubulin (mouse anti-alpha-tubulin and Cy5-donkey anti-mouse IgG). These antibodies are available as the CellCiphr HepG2 assay kit (Millipore).Digital images of each well were captured using a Cellomics ArrayScan VTI (Thermo Scientific Cellomics) (0.8 NA objective, 0.63x optical coupler, and XF-93 filter set) at 20x magnification. The images were acquired using the autofocus feature of the ArrayScan instrument, which entails the following steps. First, the camera focuses on channel 1 (Hoechst 33342), where nuclei are identified. Second, a Z offset of 1 um is used for capturing mitochondria (MitoTracker Red). […]
Take `CN1CSC(=S)N(C)C1`: the call was inactive.

As for `O=C1c2ccccc2C(=O)N1SC(Cl)(Cl)Cl`, the molecule was called inactive.

For `N#Cc1c(Cl)c(Cl)c(Cl)c(C#N)c1Cl`, the half-maximal activity concentration (AC50) is 15.8 µM (active).

Consider `CC[C@H](C)[C@H]1O[C@]2(C=C[C@@H]1C)C[C@@H]1C[C@@H](C/C=C(\C)[C@@H](O[C@H]3C[C@H](OC)[C@@H](O[C@H]4C[C@H](OC)[C@@H](O)[C@H](C)O4)[C@H](C)O3)[C@@H](C)/C=C/C=C3\CO[C@@H]4[C@H](O)C(C)=C[C@@H](C(=O)O1)[C@]34O)O2` (tested in a mixture with another compound), for which the molecule was called inactive.

For the molecule `CNC(=O)Oc1cccc(N=CN(C)C)c1`, the molecule was called inactive.

For the molecule `CC(C)(C)C(O)/C(=C\c1ccc(Cl)cc1Cl)n1cncn1` (stereo not given), the outcome was inactive.

Take `O=C(NC(=O)c1c(F)cccc1F)Nc1ccc(OC(F)(F)C(F)OC(F)(F)F)c(Cl)c1` (stereo not given): the call was inactive.

Take `O=S(=O)(O)C(F)(F)C(F)(F)C(F)(F)C(F)(F)C(F)(F)C(F)(F)C(F)(F)C(F)(F)F`: the molecule was classed as inactive.

Consider `C[C@H]1[C@H](c2ccc(Cl)cc2)SC(=O)N1C(=O)NC1CCCCC1`, for which the molecule was called inactive.

For `CC(C)(C)C(O)C(Oc1ccc(Cl)cc1)n1cncn1` (stereo not given), the molecule was classed as inactive.

For `CC1(C)C(C=C(Cl)Cl)C1C(=O)OC(C#N)c1ccc(F)c(Oc2ccccc2)c1` (stereo not given), the outcome was inactive.

With `COP(=S)(OC)Oc1ccc([N+](=O)[O-])cc1`, the molecule was called inactive.

Consider `C#CCN1C(=O)COc2cc(F)c(N3C(=O)C4=C(CCCC4)C3=O)cc21`, for which the outcome was inactive.

As to `CCC(C)(C)C(=O)OC1=C(c2ccc(Cl)cc2Cl)C(=O)OC12CCCCC2`, the molecule was classed as inactive.

With `N#CN`, the call was inactive.

Take `[2H]C1([2H])[n+]2ccccc2-c2cccc[n+]2C1([2H])[2H]`: the call was inactive.

With `CNC(=O)CSP(=S)(OC)OC`, the outcome was inactive.

With `O=[N+]([O-])c1c(Cl)c(Cl)c(Cl)c(Cl)c1Cl`, the call was inactive.

As to `CCCN(CCC)c1c([N+](=O)[O-])cc(C(F)(F)F)cc1[N+](=O)[O-]`, the outcome was inactive.

Consider `COP(=S)(OC)Oc1ccc(SC)c(C)c1`, for which the molecule was classed as inactive.

Take `CCOCN(C(=O)CCl)c1c(C)cccc1CC`: the molecule was called inactive.

For the molecule `CCN(CC)C(=O)SCc1ccc(Cl)cc1`, the result was inactive.

`CCCN(CCOc1c(Cl)cc(Cl)cc1Cl)C(=O)n1ccnc1`: the molecule was classed as inactive.

For the molecule `COc1nn(CSP(=S)(OC)OC)c(=O)s1`, the molecule was called inactive.

Regarding `Oc1ccc(Cl)cc1Cc1ccccc1`, the half-maximal activity concentration (AC50) was 118 µM (active).

Turning to `CCc1ccc(C(=O)NN(C(=O)c2cc(C)cc(C)c2)C(C)(C)C)cc1`, the result was inactive.

Regarding `CCC(C)Nc1c([N+](=O)[O-])cc(C(C)(C)C)cc1[N+](=O)[O-]` (stereo not given), the result was inactive.

On to `Cc1cc(C)nc(NC(=O)NS(=O)(=O)c2ccccc2C(=O)OC2COC2)n1`, for which the call was inactive.

For `O=S1OCC2C(CO1)C1(Cl)C(Cl)=C(Cl)C2(Cl)C1(Cl)Cl` (stereo not given), the call was inactive.

Regarding `O=C(Nc1ccccc1)Nc1cnns1`, the outcome was inactive.

Consider `ClC1C(Cl)C(Cl)C(Cl)C(Cl)C1Cl` (stereo not given), for which the outcome was inactive.

As to `CC(C)N(C(=O)COc1nnc(C(F)(F)F)s1)c1ccc(F)cc1`, the result was inactive.

Regarding `COC(=O)c1ccccc1S(=O)(=O)NC(=O)N(C)c1nc(C)nc(OC)n1`, the result was inactive.

For the molecule `CC1(c2ccc(Oc3ccccc3)cc2)OC(=O)N(Nc2ccccc2)C1=O` (stereo not given), the outcome was inactive.

Consider `O=C(O)C(F)(F)C(F)(F)C(F)(F)C(F)(F)C(F)(F)C(F)(F)C(F)(F)F`, for which the molecule was classed as inactive.

For the molecule `CCOc1nc(NC)nc(NC(=O)NS(=O)(=O)c2ccccc2C(=O)OC)n1`, the result was inactive.

Take `Cc1[nH]c(=O)n(C(C)(C)C)c(=O)c1Cl`: the result was inactive.

As to `COc1cc(OC)nc(NC(=O)NS(=O)(=O)c2cc(NC=O)ccc2C(=O)N(C)C)n1`, the result was inactive.

For `Oc1cc(Cl)ccc1Oc1ccc(Cl)cc1Cl`, the AC50 is 114 µM (active).

On to `Clc1ccccc1-c1nnc(-c2ccccc2Cl)nn1`, for which the result was inactive.

For orientation: AC50 means the concentration at which the activity in the assay is half-maximal.
